The supplement of paper PMC3545927
Some of the results follow. The true hit rate is not given.

B1: FS-2390 (peptide)
chain: CAFERRSFETAGNASASA
B2: HC669 (peptide)
chain: CAGMVSKGWRAGNASASA
B3: HC629 (peptide)
chain: CAVIIKLGALAGNASASA
B4: HC2488 (peptide)
chain: CASWPCSAHLAGNASASA
B5: HC2297 (peptide)
chain: CADSEVVTSTAGNASASA
B6: HC726 (peptide)
chain: CAYLVTRHADAGNASASA
B7: FS-1302 (peptide)
chain: CAAKRRPRRMAGNASASA
B8: FS-1036 (peptide)
chain: CAMLKRFARMAGNASASA
B9: HC405 (peptide)
chain: CAYPPKPCGIAGNASASA
B10: HC36 (peptide)
chain: CAMEECTQHLAGNASASA
B11: HC1069 (peptide)
chain: CAAAQLAAPGAGNASASA
B12: HC1983 (peptide)
chain: CAAVCCSMSYAGNASASA
B13: FS-2835 (peptide)
chain: CARTRRPGEPAGNASASA
B14: FS-2665 (peptide)
chain: CARFRRQDVRAGNASASA
B15: FS-2096 (peptide)
chain: CARTRREAPRAGNASASA
B16: FS-3237 (peptide)
chain: CARSRRSEERAGNASASA
B17: FS-2813 (peptide)
chain: CARSQRSEERAGNASASA
B18: FS-2191 (peptide)
chain: CARTRRYTLFAGNASASA
B19: FS-2090 (peptide)
chain: CARSRRLQQRAGNASASA
B20: FS-3112 (peptide)
chain: CARTRRYYLSAGNASASA
B21: HC927 (peptide)
chain: CAAETTVRLRAGNASASA
B22: FS-2899 (peptide)
chain: CARCVRICSKAGNASASA
B23: HC2489 (peptide)
chain: CASYPCSAHLAGNASASA
B24: HC1200 (peptide)
chain: CATFALWRVSAGNASASA
B25: HC2005 (peptide)
chain: CAVLCCSMSYAGNASASA
B26: FS-1878 (peptide)
chain: CADFVRSITPAGNASASA
B27: FS-2667 (peptide)
chain: CARFRRSVPRAGNASASA
B28: FS-1854 (peptide)
chain: CARFRRSETPAGNASASA
B29: FS-1890 (peptide)
chain: CARERRSEEPAGNASASA
B30: FS-2818 (peptide)
chain: CARSRRQDVRAGNASASA
B31: FS-1702 (peptide)
chain: CARFRRAANRAGNASASA
B32: FS-2141 (peptide)
chain: CARFYRYMGRAGNASASA
B33: FS-2926 (peptide)
chain: CARFRKAYKPAGNASASA
B34: EK4 (peptide)
chain: CATFHKAEYRAGNASASA
B35: FS-3094 (peptide)
chain: CARSRRRSGRAGNASASA
B36: FS-2369 (peptide)
chain: CARRFRSVPRAGNASASA
B37: HC751 (peptide)
chain: CARAAVCTRGAGNASASA
B38: HC580 (peptide)
chain: CAISWCLWWLAGNASASA
B39: FS-3048 (peptide)
chain: CARRIRPTHPAGNASASA
B40: HC1959 (peptide)
chain: CAPCTTPCSGAGNASASA
B41: FS-2416 (peptide)
chain: CARFRRQQWKAGNASASA
B42: FS-2664 (peptide)
chain: CARFRRQDIRAGNASASA
B43: FS-2910 (peptide)
chain: CAREERSWFRAGNASASA
B44: HC1321 (peptide)
chain: CASPPVPPPRAGNASASA
B45: FS-2679 (peptide)
chain: CARHPRSPPRAGNASASA
B46: FS-2836 (peptide)
chain: CARTRRQDIRAGNASASA
B47: HC1484 (peptide)
chain: CATVTESDIRAGNASASA
B48: FS-1705 (peptide)
chain: CARFRRLWPCAGNASASA

Molecular target: furin, P09958
Sequence (P09958 whole entry): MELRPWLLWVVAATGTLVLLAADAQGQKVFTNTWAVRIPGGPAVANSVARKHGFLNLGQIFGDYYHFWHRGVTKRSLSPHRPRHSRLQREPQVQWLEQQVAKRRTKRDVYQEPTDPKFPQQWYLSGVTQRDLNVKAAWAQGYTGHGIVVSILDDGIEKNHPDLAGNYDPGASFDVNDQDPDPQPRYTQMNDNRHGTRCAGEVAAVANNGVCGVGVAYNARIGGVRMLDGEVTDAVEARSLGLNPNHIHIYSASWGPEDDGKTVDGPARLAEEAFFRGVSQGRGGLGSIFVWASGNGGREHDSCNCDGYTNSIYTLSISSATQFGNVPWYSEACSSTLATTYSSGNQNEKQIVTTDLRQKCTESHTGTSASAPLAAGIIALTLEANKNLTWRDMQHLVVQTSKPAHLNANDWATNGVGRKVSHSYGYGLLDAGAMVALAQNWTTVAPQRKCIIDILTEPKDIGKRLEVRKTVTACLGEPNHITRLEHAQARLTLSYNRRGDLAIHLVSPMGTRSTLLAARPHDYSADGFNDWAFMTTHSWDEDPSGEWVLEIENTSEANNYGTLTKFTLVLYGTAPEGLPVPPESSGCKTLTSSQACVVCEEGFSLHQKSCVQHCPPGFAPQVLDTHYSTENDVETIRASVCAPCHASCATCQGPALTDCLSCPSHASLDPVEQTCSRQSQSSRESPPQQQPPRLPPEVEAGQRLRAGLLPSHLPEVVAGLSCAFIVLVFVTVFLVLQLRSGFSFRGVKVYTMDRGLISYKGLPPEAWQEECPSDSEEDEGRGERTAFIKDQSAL
Assay: furin cleavage Z-score vs untreated control; higher = more cleavage, active = 3.5 or more, inactive = 1 or less, 8 variable residues between constant flanks
Method in brief: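 Furin cleavage was scored on 8-mer peptides joined to a cDNA oligonucleotide and bound to magnetic beads at the N-terminus. Digestion with purified furin (1:10 enzyme:substrate, 0.01 ml, 50 mM HEPES pH 7.5, CaCl2, NaCl) lasted 7.5, 15 or 30 min. Freed DNA was tagged with adapters by PCR, sequenced and counted; the cleavage Z-score is the lowess-adjusted log count versus furin-free reactions, scaled by median absolute deviation.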

| Sequence | furin cleavage Z-score (7.5 min) | furin cleavage Z-score (15 min) | furin cleavage Z-score (30 min) |
| --- | --- | --- | --- |
| B1 | -1.51 (inactive) | -1.58 (inactive) | -0.598 (inactive) |
| B2 | -0.876 (inactive) | 0.139 (inactive) | -1.14 (inactive) |
| B3 | 0.217 (inactive) | -0.103 (inactive) | 0.349 (inactive) |
| B4 | 0.993 (inactive) | 0.675 (inactive) | 1.37 |
| B5 | -0.913 (inactive) | 1.6 | 0.0245 (inactive) |
| B6 | -0.934 (inactive) | -0.697 (inactive) | -0.629 (inactive) |
| B7 | 7.77 (active) | 7.84 (active) | 6.56 (active) |
| B8 | 9.66 (active) | 12.7 (active) | 9.59 (active) |
| B9 | -0.254 (inactive) | 1.24 | -0.00218 (inactive) |
| B10 | 1.8 | 0.851 (inactive) | 0.876 (inactive) |
| B11 | 0.864 (inactive) | -0.982 (inactive) | -0.549 (inactive) |
| B12 | -0.929 (inactive) | -0.792 (inactive) | 0.279 (inactive) |
| B13 | -0.179 (inactive) | 0.383 (inactive) | 0.174 (inactive) |
| B14 | 3.01 | 3.49 | 4.11 (active) |
| B15 | 11.6 (active) | 11.4 (active) | 9.47 (active) |
| B16 | 6.2 (active) | 7.41 (active) | 5.66 (active) |
| B17 | -1.38 (inactive) | -0.785 (inactive) | 0.605 (inactive) |
| B18 | 2.37 | 3.82 (active) | 4.23 (active) |
| B19 | -1.41 (inactive) | -1.28 (inactive) | -0.156 (inactive) |
| B20 | -0.7 (inactive) | 2.33 | 1.85 |
| B21 | 0.749 (inactive) | -0.382 (inactive) | 0.0108 (inactive) |
| B22 | 1.54 | -0.229 (inactive) | -0.326 (inactive) |
| B23 | 0.414 (inactive) | -1.17 (inactive) | 1.74 |
| B24 | -1.06 (inactive) | -0.9 (inactive) | -0.368 (inactive) |

| Sequence | furin cleavage Z-score (7.5 min) | furin cleavage Z-score (15 min) | furin cleavage Z-score (30 min) |
| --- | --- | --- | --- |
| B25 | 0.0781 (inactive) | 1.47 | 0.67 (inactive) |
| B26 | -0.721 (inactive) | -0.817 (inactive) | -2.11 (inactive) |
| B27 | 8.62 (active) | 7.98 (active) | 7.02 (active) |
| B28 | 6.5 (active) | 5.93 (active) | 5.18 (active) |
| B29 | -0.884 (inactive) | 3.45 | 0.678 (inactive) |
| B30 | 1.35 | 3.52 (active) | 2.66 |
| B31 | 7.75 (active) | 10.5 (active) | 7.34 (active) |
| B32 | 0.0635 (inactive) | 0.964 (inactive) | -0.333 (inactive) |
| B33 | 0.349 (inactive) | -0.617 (inactive) | -0.661 (inactive) |
| B34 | -1.71 (inactive) | -2.3 (inactive) | -0.599 (inactive) |
| B35 | 1.03 | 0.486 (inactive) | 1.5 |
| B36 | -0.464 (inactive) | 0.0993 (inactive) | 0.454 (inactive) |
| B37 | 0.0348 (inactive) | -0.103 (inactive) | -0.127 (inactive) |
| B38 | -1.57 (inactive) | -0.298 (inactive) | -1.76 (inactive) |
| B39 | -1.48 (inactive) | -0.376 (inactive) | -2.07 (inactive) |
| B40 | -0.283 (inactive) | -0.0949 (inactive) | 0.269 (inactive) |
| B41 | -0.28 (inactive) | -0.542 (inactive) | -0.363 (inactive) |
| B42 | 2.04 | 2.56 | 4.18 (active) |
| B43 | 1.59 | -0.354 (inactive) | -1.01 (inactive) |
| B44 | 0.641 (inactive) | 2.74 | 1.49 |
| B45 | 2.12 | 2.59 | 4.01 (active) |
| B46 | 3.19 | 3.96 (active) | 4.46 (active) |
| B47 | -1.23 (inactive) | -2.19 (inactive) | -1.8 (inactive) |
| B48 | -0.433 (inactive) | -0.574 (inactive) | 0.464 (inactive) |
